# Screens from PubChem.
# Pf growth 96h = Primary qHTS for delayed death inhibitors of the malarial parasite plastid, 96 hour incubation. P. falciparum luciferase reporter growth, 96 h. Potency, µM (highest dose often 28.7 µM), for inactives: top-dose activity change, negative = inhibition, most hits filed as inhibitors. actives 6.9% (n = 320,000). AID 504834, 2011; further: on the % scale 0 is the no-effect control and ±100 the full control effect
#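 96 h incubation, 37 C, 5% CO2, of luciferase-reporter P. falciparum-infected RBCs (2% hematocrit, 0.05% parasitemia final) with test compounds; endpoint luminescence.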
# AMA1-RON2 inh = qHTS for Inhibitors of AMA1-RON; Towards Development of Antimalarial Drug Lead: Primary Screen. Plasmodium falciparum AMA1 (3D7) - RON2 peptide interaction. AlphaScreen AMA1-biotinylated RON2 peptide binding. Potency, µM (series often up to 58.2 µM), for inactives: at the highest dose activity change, negative = inhibition, usual class: inhibitors. actives 0.2% (n = 360,000);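 further: 0% = vehicle wells and -100% = peptide control; nearly all actives have a fitted effect of over 45% in size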
#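 AMA1 (3D7) with his tag at 25 nM final met compounds first, then biotinylated RON2 peptide at 25 nM; detection used donor plus acceptor beads, 10 µg/mL apiece, read by AlphaScreen after 30 min at room temperature.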
# Pf growth 48h = Primary qHTS for delayed death inhibitors of the malarial parasite plastid, 48 hour incubation. actives 5.9% (n = 310,000). Potency, µM (titrated, usually from 28.7 µM), for the others: at the top dose activity change, negative = inhibition, most hits filed as inhibitors. P. falciparum luciferase growth in erythrocytes, 48 h; further: on the % scale 0 is the no-effect control and ±100 the full control effect
#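 Read-out is firefly luciferase luminescence from an integrated reporter in P. falciparum, so falling signal marks reduced parasite growth. Infected erythrocytes were at 2% hematocrit and 0.1% parasitemia (final) in Albumax-supplemented RPMI 1640.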
# SARS PLpro yeast = qHTS of Yeast-based Assay for SARS-CoV PLP; S. cerevisiae expressing SARS-CoV PLpro, growth rescue; actives 0.19% (n = 330,000); Potency, µM (highest dose often 32.9 µM), for inactives: at the top dose activity, positive = growth rescue, actives largely listed as activators; AID 485353, 2010; calls by dose curve; further: 0% is about no effect; nearly all actives have a fitted effect of over 55% in size
# An asterisk follows results filed as active; u = inconclusive; x = no result shown; [ ] = another dose, or the depositor's remark. A selection: hits, their analogues and other compounds. The true share with any hit is near 9.4%. Unless noted, the call rests on the fitted dose curve; in most records, active means well fitted curve in the direction sought with a large enough effect; inconclusive means small, poorly fitted or top-dose-only effect, or another doubt; inactive means no such curve, though single readings can be large; an effect the other way counts as inactive or inconclusive. Potency means the concentration at half of the fitted maximal effect.
SMILES,Pf growth 96h,AMA1-RON2 inh,Pf growth 48h,SARS PLpro yeast
COc1c(Cl)cc(C(=O)O)cc1Cl,x,9%,x,x
CCOC(=O)c1cccc(NS(=O)(=O)Cc2ccccc2)c1,52%[1.15 µM],13%,8%,-2%
c1ccc(-c2ccc(OCCCNC3CCCC3)cc2)cc1,3%,-5%,13µM*,-1%
CCCn1c2ccccc2c2cnn(CC(=O)NCCCN3CCCCC3)c(=O)c21,u,0%,-9%,7%
O=C(CCNC(=O)c1ccc(Br)cc1)NCc1ccco1,27%,0%,38%,2%
COc1ccc(/C(C)=N\Nc2nc(-c3ccccc3)cc(=O)[nH]2)cc1,0.59µM*,0%,0.93µM*,3%
Cc1ccc(C(C(=O)NC(C)(C)C)N(CC2CCCO2)C(=O)CCC(=O)Nc2ccccn2)cc1 (configuration not stated),-50%,9%,-11%,2%
CCN1CCN(c2ccc(S(=O)(=O)N3CCOCC3)cc2NC(=O)C(C)Oc2ccc(F)cc2)CC1 (configuration not stated),u,-10%,u,0%
CNCCC=C1c2ccccc2CCc2ccccc21,9.5µM*,-2%,11µM*,-1%
NC(=O)C(Cc1ccccc1)NS(=O)(=O)c1ccc(N2CCCC2=O)cc1 (configuration not stated),9.3µM*,2%,-4%,2%
COc1ccccc1CN1CCCCC1c1cccnc1 (configuration not stated),x,-6%,7%,-4%
COc1ccccc1N(C)S(=O)(=O)c1ccc(C(=O)NCC(C)C)cc1,x,0%,-14%,-1%
Cc1ccc(N2C(=O)NC(=O)C3(Cc4ccccc4N4CCCC43)C2=O)cc1 (configuration not stated),u,8%,-27%,-3%
CCOc1ccc2oc(C(=O)OCC(=O)N3CC(C)OC(C)C3)c(C)c2c1 (configuration not stated),u,-2%,-14%,1%
O=S(=O)(NC1CCCC1)c1cccc(S(=O)(=O)N2CCC(n3nnc4ccccc43)CC2)c1,42%,-9%,10µM*,1%
Cc1nc(Cl)cc(N/N=C/c2ccc(O)cc2O)n1,u,96%,13%,-5%
COc1cc(CN=Cc2c(O)n(C(C)(C)C)c(=O)[nH]c2=O)cc(OC)c1,6%,-1%,-5%,0%
O=C(c1n[nH]c(=O)c2ccccc12)N1CCN(S(=O)(=O)c2ccccc2Cl)CC1,5.9µM*,2%,u,5%
COc1cccc2c(SCC(=O)N/N=C/c3ccc(O)cc3O)cc(C)nc12,43%,112%,u,u
CCOC(=O)c1ccccc1NC(=O)CSc1cccc[n+]1[O-],u,-2%,u,2%
CC1(C(=O)O)COC(c2ccc(Cl)cc2)OC1 (configuration not stated),7%,6%,2.9µM*,-4%
O=C(O)CCNC(=O)OCC1c2ccccc2-c2ccccc21,1%,15%,0%,0%
CCCCn1c(=O)[nH]c(=O)c2c1nc(-c1ccc3ccccc3c1)n2CC,u,15%,-28%,-4%
CC(C)c1ccc(NC(=S)NN2C(C)CCCC2C)cc1 (configuration not stated),6.6µM*,95%,u,u
CC(C)CC(=O)NC(=S)N1CCCCCC1,8%,25%,6%,17%
SMILES,Pf growth 96h,AMA1-RON2 inh,Pf growth 48h,SARS PLpro yeast
C=C(C)Cn1c(C)cc(C)c(S(=O)(=O)c2ccc(C)cc2)c1=O,-13%,u,u,-2%
COc1ccccc1CNC(=O)Nc1nnc([C@H]2C[C@H](O)[C@@H](CO)O2)s1,x,6%,x,x
Cc1ccc(N2CC(C(=O)N3CCC(C(=O)NCCCOC(C)C)CC3)CC2=O)cc1 (configuration not stated),u,5%,13%,0%
CCn1c(SCC(=O)Nc2ccc(Cl)cc2)nc2nc3c(cc2c1=O)CCCC3,13µM*,-10%,u,4%
Cc1cc(-c2ccccc2)cc(-c2ccccc2)[n+]1CCc1ccccc1,0.52µM*,4%,0.47µM*,2%
COc1ccc(OC)c(N(CC(=O)NCCSCc2ccco2)S(=O)(=O)c2ccc(OC)c(OC)c2)c1,59%,-6%,42%,u
CN(C)S(=O)(=O)c1ccc2c(c1)/C(=C/c1cc3c([nH]1)CCCC3)C(=O)N2,1.3µM*,-14%,2.1µM*,x
COc1cc(-c2cc(=O)c3c(O)cc(O)cc3o2)ccc1O,13µM*,-3%,u,-1%
CC(Oc1ccc(F)cc1)C(=O)Nc1cc(S(=O)(=O)N2CCOCC2)ccc1N1CCCCC1 (configuration not stated),3.3µM*,-1%,4.7µM*,3%
O=C(NCc1cccnc1)c1ccc([N+](=O)[O-])o1,u,-4%,4.1µM*,0%
O=C(O)c1ccc(NC2=C(N3CCOCC3)C(=O)c3ccccc3C2=O)cc1,-5%,15%,-12%,-6%
CCO[C@H]1OC(C(=O)N2CCN(Cc3ccc4c(c3)OCO4)CC2)=C[C@@H](c2ccc(Br)cc2)[C@@H]1CCCO,5.2µM*,-26%,10µM*,1%
CCN(Cc1nc2cc(Cl)ccc2c(=O)[nH]1)C(=O)c1nn(C)c(=O)c2ccccc12,u,24%[11.6 µM],8.3µM*,-7%
CC1CCCCN1CCCNC(=O)C1CCCN(c2ncnc3c2nc2n3CCCCC2)C1 (configuration not stated),u,1%,u,-1%
CC(C)(C)NC(=O)COC(=O)c1c2c(nc3ccccc13)CCC2,5.2µM*,-5%,u,-3%
O=C1CC(NS(=O)(=O)c2cccnc2)CN1c1ccc(F)cc1 (configuration not stated),22%,-7%,5%,2%
CCCCCc1cc(=O)oc2c(C(CCN3CCN(c4ccccc4)CC3)c3ccc4c(c3)OCO4)c(OC)cc(OC)c12 (configuration not stated),5.2µM*,-27%,7.4µM*,-2%
O=C1C(Cl)=C(NS(=O)(=O)c2ccc([N+](=O)[O-])cc2)C(=O)c2ccccc21,5.2µM*,0%,u,0%
COc1ccc(CN2CCCC(CO)(Cc3ccc(F)cc3)C2)c(OC)c1OC (configuration not stated),12µM*,0%,-17%,-4%
CC(=O)Nc1nnc(SCC(=O)N2C(C)CCCC2C)s1 (configuration not stated),12µM*,-1%,3%,1%
COc1ccc(C(=O)CSc2nnc(CN3CCCCC3)n2-c2ccc(Cl)cc2)cc1OC,10µM*,-1%[11.6 µM],u,11%
CC(C)C12CN3CCN(CC(C3)C1O)C2 (configuration not stated),-4%,0%,6%,x
Nc1c(C(=O)NCc2ccco2)c2nc3ccccc3nc2n1CCc1ccccc1F,x,38%,10µM*,0%
Cc1c(-c2ccco2)[n+](=O)c2c(n1[O-])CCC2,15µM*,9%,18%,7%
O=C1c2ccccc2C(=O)C1(CO)c1ccc(OC(F)F)cc1,126%,0%,12µM*,-1%
